These results are taken from PubChem BioAssay AID642 (Vanderbilt High Throughput Screening Facility, 2007).

Hit rate of the full screen: of about 2,200 compounds, about 2,000 (91%) were called active. The set was probably picked from earlier hits. A selection follows. A number with no mark means an inactive call.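 Rule for the calls: active = luminescence in either of two replicates above the same-plate mean plus 3 SD of the low-dose dopamine control; inactive = the rest.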

For the assay, the target named is D(1A) dopamine receptor (Homo sapiens) (UniProt P21728). The assay can be described thus: potentiation of dopamine EC30 D1 response – cell-based, HEK293 D1, CRE-luciferase, duplicate, confirmation (AID 642). The conditions noted are these: at 10 µM, active compounds read high.
Sequence of D(1A) dopamine receptor (Homo sapiens) (P21728 whole entry, looked up): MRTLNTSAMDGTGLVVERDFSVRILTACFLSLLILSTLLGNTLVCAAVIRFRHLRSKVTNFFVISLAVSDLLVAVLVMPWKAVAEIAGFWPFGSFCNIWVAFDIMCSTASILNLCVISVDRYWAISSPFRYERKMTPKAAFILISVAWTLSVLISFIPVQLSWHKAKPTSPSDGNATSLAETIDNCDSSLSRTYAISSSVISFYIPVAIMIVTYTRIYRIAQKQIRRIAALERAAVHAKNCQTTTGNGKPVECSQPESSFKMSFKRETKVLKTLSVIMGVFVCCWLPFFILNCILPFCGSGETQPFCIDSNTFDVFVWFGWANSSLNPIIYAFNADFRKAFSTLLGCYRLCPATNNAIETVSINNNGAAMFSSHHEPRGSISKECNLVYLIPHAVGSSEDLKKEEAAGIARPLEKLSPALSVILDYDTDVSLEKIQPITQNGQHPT
`O=C(NCc1ccccn1)c1ccc2nc(-c3ccco3)c(-c3ccco3)nc2c1`: the luminescence was 10400 (active).

Consider `CCn1c(=N)c(S(=O)(=O)c2ccc(F)cc2)cc2c(=O)n3ccccc3nc21`, for which the luminescence was 18300 (active).

Consider `CCOc1ccc2[nH]c(=O)c(C(c3nnnn3CCOC)N3CCOCC3)cc2c1` (configuration not stated), for which the luminescence was 5420.

With `COc1ccc(-n2c(Cc3cccn3C)nnc2SCC(=O)Nc2cc(C)cc(C)c2)cc1`, the luminescence was 4890.

For the compound `N#Cc1nc(Cc2ccccc2)oc1NCCc1ccccc1`, the luminescence is 8810 (active).

For `CCOc1ccc(-c2nnn(CC(=O)N3CCN(c4ccc(OC)cc4)CC3)n2)cc1OCC`, the luminescence is 9620 (active).

For the compound `COc1ccc(S(=O)(=O)Nc2ccc(S(=O)(=O)N3CCCCC3)cc2)cc1OC`, the luminescence is 13000 (active).

With `CCn1cc(C(=O)NCC2COc3ccccc3O2)c2cc(OC)c(OC)cc2c1=O` (configuration not stated), the luminescence is 9310 (active).

With `c1ccc(-c2nnc3n2NC(c2ccc4c(c2)OCO4)S3)cc1` (configuration not stated), the luminescence is 13600 (active).

For `CCCN1Cc2cccc(C(=O)NCc3ccccc3)c2C1=O`, the luminescence was 12000 (active).

Consider `Cn1c(/C(C#N)=C2/CCCCCN2)nc2ccccc21`, for which the luminescence is 15000 (active).

As for `CCCCNc1nc2ccccc2nc1NS(=O)(=O)c1cccs1`, the luminescence is 15900 (active).

For the compound `CCCn1c(=NC(C)=O)c(C(=O)OCC)cc2c(=O)n3ccccc3nc21`, the luminescence is 9880 (active).

Consider `CCn1ncc(C2=NOC(C(=O)Nc3ccccc3C(=O)OC)C2)c1C` (configuration not stated), for which the luminescence was 14000 (active).

Turning to `CCOC(=O)c1c(NC(=O)CSc2nnc(CN3CCOCC3)n2C)sc2c1CCCC2`, the luminescence was 11600 (active).

Regarding `CCOc1cc(C(=O)N2CCc3cc(OC)c(OC)cc3C2)ccc1OC(F)F`, the luminescence was 24600 (active).

As to `CCOc1cc(-c2noc(CCC(=O)N3CCOCC3)n2)ccc1OC`, the luminescence was 10500 (active).

On to `N#Cc1nc(N)nc(N(c2ccccc2)c2ccccc2)n1`, for which the luminescence is 13100 (active).

On to `COc1nc(NCc2ccc(Cl)cc2)nc(OC)n1`, for which the luminescence is 13700 (active).

With `COc1cc(-c2nn3c(-c4cccc(C)c4)nnc3s2)cc(OC)c1OC`, the luminescence is 12800 (active).

In the case of `N#Cc1c(N)sc2c1CCN(C(=O)OCc1ccccc1)C2`, the luminescence is 11700 (active).

For the compound `COC(=O)c1ccccc1NC(=O)C1CCN(S(=O)(=O)c2cc(OC)ccc2OC)CC1`, the luminescence was 13600 (active).

As to `COc1ccc(NC(=O)C2CCCN(S(=O)(=O)c3cccc4cccnc34)C2)cc1OC` (configuration not stated), the luminescence was 13800 (active).

For `CCCc1nc(N)nc2c1C(=O)CC(C)(C)C2`, the luminescence was 24100 (active).

Take `CCOc1ccc(Nc2oc(Cc3ccccc3)nc2C#N)cc1`: the luminescence was 10900 (active).

Consider `COc1ccc(CCNc2ncnc3nc[nH]c23)cc1OC`, for which the luminescence was 14700 (active).

Regarding `CC(=O)c1ccc(Oc2cc(C)nc(-n3nc(C)cc3C)n2)cc1`, the luminescence is 17900 (active).

As for `Cc1cc(C(F)(F)F)nn1-c1nc(-c2ccco2)cc(C(F)(F)F)n1`, the luminescence is 8160 (active).

With `C=CCn1cnc2scc(-c3ccccc3)c2c1=O`, the luminescence is 16400 (active).

Consider `COc1ccc(CCN(C)C(=O)C2CCCN(Cc3ccc(OC)c(OC)c3)C2)cc1OC` (configuration not stated), for which the luminescence is 7890 (active).

Consider `CCNc1nc(NCC)nc(N(C)n2cnnc2)n1`, for which the luminescence was 15800 (active).

As for `Cc1cc(C)c2c(n1)nn1c(-n3ccnc3)cc(C)nc21`, the luminescence is 11600 (active).

As to `COc1ccc(-c2nnn(Cc3nc(N)nc(N4CCCCC4)n3)n2)cc1`, the luminescence was 12600 (active).

For the compound `CCCCSc1nc2c(c(=O)n1CC)SC(C)C2` (configuration not stated), the luminescence is 8100 (active).

Take `CCCS(=O)(=O)N1CCC(C(=O)NCCc2ccc(OC)c(OC)c2)CC1`: the luminescence was 7140.

With `COc1ccc(CCNC(=O)CCn2c(=O)oc3ccccc32)cc1OC`, the luminescence was 12500 (active).

Take `COC(=O)[C@H](C(C)C)n1c(C)c(C(C)=O)c(C(C)=O)c1C`: the luminescence was 7760.

Consider `Cc1nn(-c2ccccc2)c2c1C(=O)NC(=O)C(C)(C)C2`, for which the luminescence is 17700 (active).

Take `CCc1ccc2oc(=O)cc(CN3CCCCC3C)c2c1` (configuration not stated): the luminescence is 10700 (active).

Take `COC(=O)Nc1ncc(CN2C(=O)c3ccccc3C2=O)s1`: the luminescence is 9780 (active).

Regarding `CCCn1c(=O)c2[nH]c(C3CCCC3)nc2n(CCC)c1=O`, the luminescence was 22800 (active).

On to `CCOc1ccc(Cn2c(SCCCCC#N)nc3c2c(=O)n(C)c(=O)n3C)cc1OCC`, for which the luminescence is 14200 (active).

`CCOc1cccc(-n2nnnc2-c2ccc(OC)cc2)c1`: the luminescence was 10400 (active).

Turning to `CCn1nc(C(=O)OCC(=O)N2c3ccccc3CC2C)c2ccccc2c1=O` (configuration not stated), the luminescence is 13900 (active).

As to `CCSc1nc(C)nc2c1oc1ccccc12`, the luminescence is 15900 (active).

`Nc1ccc(S(=O)(=O)NC(=O)c2ccccc2)cc1`: the luminescence was 5620.

For `N#CCCN1CCN(S(=O)(=O)c2ccc(S(=O)(=O)NC3CCCCC3)cc2)CC1`, the luminescence was 5770 (active).

Consider `CC(C)C1C2=C(CC(C)(C)CC2=O)ON1c1ccccc1` (configuration not stated), for which the luminescence was 12900 (active).

Regarding `COc1ccc(-c2nn3c(-c4ccccc4)nnc3s2)cc1OC`, the luminescence is 22300 (active).

`CC(=O)OC(C)C[N+](C)(C)C` (configuration not stated): the luminescence is 6620 (active).

Turning to `COc1cc(NC(=O)N2CCOCC2)cc(OC)c1`, the luminescence was 7060.

In the case of `N#CCSc1nc2ccccc2c(=O)n1-c1ccccc1`, the luminescence was 19300 (active).

As for `COc1ncnc2c1N=C1CC(C)(C)CC(N)=C1S2`, the luminescence was 8600 (active).

As for `Cc1ccc(C2CC(c3cccc(Br)c3)n3nc(N)nc3N2)cc1` (configuration not stated), the luminescence was 10800 (active).

As for `CCOc1ccccc1C1CC(c2ccccc2)Nc2nc(N)nn21` (configuration not stated), the luminescence is 10100 (active).

Turning to `C/C(=C\C(=O)c1ccccc1)Nc1cccc(O)c1`, the luminescence is 3550 (active).

As to `CCC(=O)NC(=Nc1nc2ccccc2s1)NC(=O)CC`, the luminescence is 18700 (active).

As for `CC(C)n1c(C(O)c2ccccc2)nc2ccccc21` (configuration not stated), the luminescence was 6650 (active).

On to `COC(=O)C(C)C1Sc2ccccc2NC1=O` (configuration not stated), for which the luminescence is 11200 (active).

Regarding `O=S(=O)(c1cccs1)N1CCc2ccccc2C1`, the luminescence is 12600 (active).

Take `Cn1c(=O)c2cn(-c3cccc4ccccc34)cc2n(C)c1=O`: the luminescence was 8890 (active).

Consider `Cn1c(=O)c2[nH]c(NCC3CCCO3)nc2n(-c2ccccc2)c1=O` (configuration not stated), for which the luminescence was 8480 (active).

For the compound `O=C(NCc1ccco1)c1cnn2c(C(F)(F)F)cc(-c3ccco3)nc12`, the luminescence was 8660 (active).

For the compound `COc1ccc(-c2nnc(SCC(=O)NC3CCCCC3)o2)cc1OC`, the luminescence was 12200 (active).

Consider `O=C(c1ccco1)N1CCN=C1SCc1cccc(Cl)c1`, for which the luminescence was 9520 (active).

Turning to `CC1CCN(c2nc3c(c(=O)[nH]c(=O)n3C)n2CCCc2ccccc2)CC1`, the luminescence is 14000 (active).

Take `Cc1ccc(S(=O)(=O)c2c(N)n(C)c3nc4ccccc4nc23)cc1`: the luminescence is 11800 (active).

`c1ccc2c(NCC3CCCO3)nc(-c3ccncc3)nc2c1` (configuration not stated): the luminescence was 9880 (active).

For `O=C(CSc1nnc2scc(-c3ccc(F)cc3)n12)NCc1ccco1`, the luminescence was 11300 (active).

As to `COc1ccc(S(=O)(=O)N(C)CC(=O)Nc2ccc3c(c2)OCCO3)cc1OC`, the luminescence is 7550 (active).

In the case of `O=C(C1CCC1)N1CCc2cc(S(=O)(=O)NCc3cccnc3)ccc21`, the luminescence is 13000 (active).

Consider `CCOc1ccc2c(c1)cc(CN(C(=O)CC)C1CCCCC1)c1nnnn12`, for which the luminescence was 16400 (active).

For `CCSc1ncnc2c(C#N)c3n(c12)CCCCC3`, the luminescence is 18600 (active).

In the case of `CC1CCN(c2oc(-c3ccccc3F)nc2C#N)CC1`, the luminescence was 8980 (active).

As for `COc1ccc(CCNC(=O)c2cc3sccc3n2C)cc1OC`, the luminescence is 7950.

On to `CCCc1nc(-c2ccccc2O)n(-c2ccccc2)n1`, for which the luminescence was 14800 (active).

Consider `COc1ccc(Nc2oc(-c3ccccc3Cl)nc2C#N)cc1`, for which the luminescence was 15100 (active).

Consider `C=CCSc1nc2c(c(=O)[nH]1)C(C(C)C)C(C#N)=C(N)O2` (configuration not stated), for which the luminescence is 18500 (active).

For `O/N=C(\c1ccc2c(c1)OCCO2)C1CCCCC1`, the luminescence was 10600 (active).

With `Cc1ccc(C2CC(c3cccc(C)c3)n3nc(N)nc3N2)cc1` (configuration not stated), the luminescence is 8720 (active).

Regarding `CCOC(=O)c1c(NC(=O)CSc2nnc(Cc3csc(N)n3)n2C)sc(C)c1C`, the luminescence is 9070 (active).

For the compound `COc1ccc(-c2nnco2)cc1OC`, the luminescence was 10800 (active).

Take `COc1ccc(-c2n[nH]c(C)c2-c2ccc(OC)c(OC)c2)c(O)c1`: the luminescence is 7480 (active).

With `CC(=O)Nc1cccc(Oc2cc(C#N)c(C#N)cc2N2CCOCC2)c1`, the luminescence is 18800 (active).

In the case of `CCc1cc(=O)oc2cc(OCC(=O)N3CCCc4ccccc43)ccc12`, the luminescence is 14000 (active).

For the compound `C/C(Cl)=C\Cn1c(Nc2cccc(C)c2)nc2c1c(=O)n(C)c(=O)n2C`, the luminescence was 12000 (active).

Turning to `CN(C)c1nc(N)nc(CSc2nnnn2-c2cccc3ccccc23)n1`, the luminescence is 7470 (active).

`COc1ccc(Nc2cc(C)nc(-n3nc(C)cc3C)n2)cc1`: the luminescence is 13700 (active).

Consider `COc1ccc(-c2cc(C(F)(F)F)nc(S(C)(=O)=O)n2)cc1OC`, for which the luminescence is 10100 (active).

With `CCOC(=O)c1cc(C)sc1NC(=O)C1CCC1`, the luminescence is 19700 (active).

As to `O=c1cc(-c2ccccc2)nc(N2CCCCC2)[nH]1`, the luminescence was 12700 (active).

As for `CCCSc1nc2c(c(=O)[nH]c(=O)n2C)n1CCc1ccccc1`, the luminescence was 24800 (active).

For `FC(F)(F)c1cc(-c2ccco2)nc(N2CCOCC2)n1`, the luminescence was 24200 (active).

As for `Oc1ccc(-c2csc(Nc3cccnc3)n2)cc1`, the luminescence was 10600 (active).

For the compound `CN1CCN(CC(O)COCc2ccc3c(c2)OCO3)CC1` (configuration not stated), the luminescence was 6270 (active).

Turning to `CC1Oc2ccccc2N(Cc2cccnc2)C1=O` (configuration not stated), the luminescence was 10900 (active).

For the compound `c1coc(-c2nc3nc4ccccc4n3nc2-c2ccco2)c1`, the luminescence was 14000 (active).

As to `CCCCc1c(O)nc2n(c1=O)CCS2`, the luminescence is 4500.

As for `COc1ncnc2sc3c(c12)CCCC3`, the luminescence is 9980 (active).

In the case of `CC(C)c1cc(C(=O)O)on1`, the luminescence was 5510.

Regarding `COC(=O)C1=C(C)NC2=C(C(=O)c3ccccc32)C1c1ccc(-c2ccc(C(=O)O)cc2)o1` (configuration not stated), the luminescence is 12100 (active).

On to `CCOC(=O)c1cc2n(c1C)-c1ccccc1C2=O`, for which the luminescence was 9350 (active).

As for `Cc1ccc(-c2nn(-c3ccccc3)cc2CN(Cc2ccccc2)C(=O)CCC(=O)O)o1`, the luminescence was 9380 (active).

As for `c1ccc(COc2nsnc2N2CCOCC2)cc1`, the luminescence is 9440 (active).

With `CCOC(=O)/C=c1\s/c(=C\c2ccccc2OC)c(=O)n1CC(=O)N1CCOCC1`, the luminescence was 15600 (active).

In the case of `C#CCNc1nc(C(C)C)nc2c1nnn2Cc1ccccc1F`, the luminescence is 11700 (active).

Turning to `CC1(C)Cc2ccccc2-c2nc(CN3CCOCC3)[nH]c(=O)c21`, the luminescence is 19300 (active).
